MBNL1-CUG inh: qHTS Assay for Inhibitors of MBNL1-poly(CUG) RNA binding | 280,000 compounds, 0.036% hits | Muscleblind-like protein 1 (Homo sapiens), Q9NR56 | TR-FRET MBNL1-His/biotin-(CUG)12 binding, 665/545 ratio | Potency, µM (doses to about 57.5 µM), for the others: at the top dose activity change, negative = inhibition, most hits filed as inhibitors; active means well fitted inhibition curve with a large enough effect in the signal ratio, with a control signal flat, not every such curve was filed as active; inconclusive means small, poorly fitted or top-dose-only effect, or effect the other way, or a change in a side signal; inactive means no such curve, though single readings can be large or run the other way; the % refers to the signal ratio; further: potency means the concentration at half of the fitted maximal effect; on the % scale 0 is the no-effect control and ±100 the full control effect
Target sequence (Q9NR56 whole entry, looked up): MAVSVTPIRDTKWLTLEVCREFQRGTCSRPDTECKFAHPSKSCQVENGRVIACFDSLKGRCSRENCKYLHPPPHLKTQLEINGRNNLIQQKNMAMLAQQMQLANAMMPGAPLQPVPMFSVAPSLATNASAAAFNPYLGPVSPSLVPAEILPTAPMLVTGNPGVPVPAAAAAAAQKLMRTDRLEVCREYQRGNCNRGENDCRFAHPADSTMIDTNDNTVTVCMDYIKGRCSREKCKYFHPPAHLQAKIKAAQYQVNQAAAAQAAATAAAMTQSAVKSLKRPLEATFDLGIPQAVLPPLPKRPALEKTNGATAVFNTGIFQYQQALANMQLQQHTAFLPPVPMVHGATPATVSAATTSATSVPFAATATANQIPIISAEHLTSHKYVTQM
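His-tagged MBNL1 binding to biotinylated (CUG)12 RNA was measured by TR-FRET using terbium anti-His antibody (0.055 ng/ul final) and streptavidin-XL665 (5 nM final). Compounds were titrated 92 nM to 58 uM; 60 min at room temperature.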
ClpP mod: qHTS Assay for Activators of ClpP. 340,000 compounds, 1.9% hits. purified B. subtilis ClpP, FRET peptide cleavage, 20 min. Potency, µM (series often up to 57.5 µM), inactives show top-dose activity change, negative = active. ATP-dependent Clp protease proteolytic subunit (Bacillus subtilis (strain 168)), P80244; active means well fitted falling curve with a large enough effect; inconclusive means small, poorly fitted or top-dose-only effect; inactive means no such curve, though single readings can be large or run the other way; further: potency means the concentration at half of the fitted maximal effect; the source files actives as falling curves though it sought activators and does not explain the sign; nearly all actives have a fitted effect of over 65% in size
Target sequence (P80244 whole entry, looked up): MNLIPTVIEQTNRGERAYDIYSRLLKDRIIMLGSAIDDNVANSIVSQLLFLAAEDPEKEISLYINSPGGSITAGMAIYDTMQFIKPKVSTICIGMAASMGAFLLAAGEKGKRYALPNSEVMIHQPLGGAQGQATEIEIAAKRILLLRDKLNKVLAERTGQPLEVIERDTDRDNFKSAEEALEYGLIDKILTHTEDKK
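Buffer: 100 mM Tris/HCl pH8, 100 mM KCl, 0.05% low protease BSA, 2.5% glycerol, 0.01% Tween-20. ClpP 10 microg/mL final; 20 min RT; delta FRET normalized to ADEP and DMSO controls.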
CBFb-RUNX1 inh: qHTS Assay for Compounds Blocking the Interaction Between CBF-beta and RUNX1 for the Treatment of Acute Myeloid Leukemia | AlphaScreen CBFb-His/RUNX1-biotin binding, biochemical | Potency, µM (titrated, usually from 59.8 µM), without a hit: top-dose activity, negative = inhibition, hits mostly inhibitors | 230,000 tested, under 10 active; active means well fitted curve in the direction sought with a large enough effect; inconclusive means small, poorly fitted or top-dose-only effect, or effect the other way, or another doubt; inactive means no such curve, though single readings can be large or run the other way; further: % of control where 0% means no effect
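Bead-based AlphaScreen assay; binding partners His-tagged CBF-beta and biotinylated RUNX1 at 30 nM each. Compound exposure 15 min after a 20-min protein preincubation; bead step 90 min; all steps at room temperature.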
Rango complex inh: qHTS Assay for Inhibitors of Rango (Ran-regulated importin-beta cargo) - Importin beta complex formation. 340,000 compounds, 0.031% hits. Importin subunit beta-1 (Homo sapiens), Q14974. AID 540263, 2011. Potency, µM (doses to about 92.2 µM), for inactives: top-dose inhibition of complex formation. Rango CFP/YFP FRET sensor + importin beta, 45 min;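 further: potency means the concentration at half of the fitted maximal effect; 0% = DMSO wells and 100% = buffer wells lacking importin beta; nearly all actives have a fitted effect of over 15% in size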
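FRET biosensor (snurportin 1 IBB flanked by EYFP and cerulean), 50 nM, with compound 5 min, then 0.125 microM importin beta in PBS, 1 mM DTT, 0.02% Tween-20, 0.1% BSA. CFP/YFP ratio read after 45 min at room temperature; pre-read flags interference.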
Rango dissoc inh: qHTS Assay for Inhibitors of RanGTP induced Rango (Ran-regulated importin-beta cargo) - Importin beta complex dissociation | Potency, µM (top dose mostly 46.1 µM), without a hit: at the top dose activity change, negative = inhibition | 340,000 compounds, 0.071% hits | Biochemical FRET Rango-importin beta, RanGTP-induced dissociation | Snurportin-1 (Homo sapiens) + GTP-binding nuclear protein Ran (Homo sapiens) + Importin …; further: potency means the concentration at half of the fitted maximal effect; % of control where 0% means no effect; nearly all actives have a fitted effect of over 45% in size
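Compounds sat 5 min at room temperature with 0.1 uM Rango biosensor plus 0.25 uM importin beta, then FRET pre-read. RanGTP-RCC1 (0.6 uM Ran, 2mM GTP, 0.2 uM RCC1) added for 45 min, and the CFP/YFP post-read measured blocked complex dissociation.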
An asterisk follows results filed as active; [ ] = another dose, or the depositor's remark. This excerpt belongs to a sample that is enriched for hits. Unless noted, the call rests on the fitted dose curve.

Screening CCOC(=O)CSc1nc(-c2ccc(OC)cc2)cc(C(F)(F)F)c1C#N returned ClpP mod 4.4%.
For O=c1c2c(nc3c(-c4ccccc4)c[nH]n13)CCCC2 the results were MBNL1-CUG inh 1.9%, ClpP mod inconclusive, CBFb-RUNX1 inh 3.7%, Rango complex inh 0.8% and Rango dissoc inh 0.8%.
`OC(CNCC1CCCO1)Cn1c2ccc(Cl)cc2c2cc(Cl)ccc21` (stereo unspecified) gave MBNL1-CUG inh -7.9%, ClpP mod -5.2%, CBFb-RUNX1 inh -3.3%, Rango complex inh 2.2% and Rango dissoc inh 2.0%.
`O=C1CSC(c2cn(-c3ccccc3)nc2-c2cc3ccccc3o2)N1Cc1ccccc1` (stereo unspecified) gave MBNL1-CUG inh -1.3%, ClpP mod 0.7%, CBFb-RUNX1 inh 1.0%, Rango complex inh -0.5% and Rango dissoc inh 6.0%.
For CSc1n[nH]c2nc3c(c(=O)n12)C1(CCCC1)Cc1ccccc1-3 the results were MBNL1-CUG inh -7.9%, ClpP mod 28.2µM*, CBFb-RUNX1 inh 1.1%, Rango complex inh inconclusive and Rango dissoc inh inconclusive.
For N#Cc1ccc2c(c1)C[C@]1(c3ccsc3)OC3=C(C(=O)OC4(CCCCC4)C3)C2O1 the results were MBNL1-CUG inh 6.3%[11.5 µM].
COc1ccc(S(=O)(=O)c2ccc(OC)c(OC)c2)cc1OC was read as MBNL1-CUG inh -2.7%, ClpP mod 31.6µM*, CBFb-RUNX1 inh 3.4%, Rango complex inh 1.7% and Rango dissoc inh 2.1%.
Screening O=c1c2[nH]c3ccccc3c2ncn1Cc1ccccn1 returned MBNL1-CUG inh -3.8%, ClpP mod 28.2µM*, CBFb-RUNX1 inh 0.9%, Rango complex inh 3.3% and Rango dissoc inh -5.6%.
`COc1ccc2oc(C(=O)Nc3nnc(C)s3)c(C)c2c1` gave ClpP mod 28.2µM*, Rango complex inh -4.0% and Rango dissoc inh -19.1%.
Cc1cc(NC(=O)NC(=O)c2ccccc2NC(=O)CN(C)C)ccc1Oc1ncc(Br)cn1 was read as ClpP mod 1.5%, Rango complex inh 0.1% and Rango dissoc inh -15.1%.
Cc1cc(C)c(NC(=O)CCCN2C(=O)COc3ccc(C)cc32)c(C)c1 was read as ClpP mod -0.8%.
O=C1NC(=O)c2c(NC(=O)C3CCCO3)cccc21 (stereo unspecified) was read as MBNL1-CUG inh 19.5%, ClpP mod 15.8µM*, CBFb-RUNX1 inh 1.4%, Rango complex inh -1.4% and Rango dissoc inh 2.2%.
Cn1c(=O)n(C)c2cc(N3CCOCC3)c(NS(=O)(=O)c3ccc(Cl)cc3)cc21 was read as ClpP mod -6.0%.
For COCCCn1c(-c2ccc(OC)cc2)nc2nc3ccccc3nc21 the results were MBNL1-CUG inh inconclusive and CBFb-RUNX1 inh 7.4%.
`COc1ccc(CCNC(=O)C(=O)NCC(c2cccnc2)N2CCN(c3ccccc3)CC2)cc1` (stereo unspecified) gave ClpP mod -4.8%.
`Oc1cnc2ccccc2c1CN1CCOCC1` gave MBNL1-CUG inh 9.9%, ClpP mod 20µM*, CBFb-RUNX1 inh 4.9%, Rango complex inh -0.5% and Rango dissoc inh -10.1%.
For CCCNC(=O)NS(=O)(=O)c1cnccc1Sc1ccc(Cl)cc1 the results were MBNL1-CUG inh -13.7%, ClpP mod 1.6%, CBFb-RUNX1 inh 1.6%, Rango complex inh 3.6% and Rango dissoc inh -13.5%.
For CCOC(=O)c1c(NC(=O)Nc2ccccc2)sc(C)c1C the results were MBNL1-CUG inh 6.2%, ClpP mod 20µM*, CBFb-RUNX1 inh 2.2%, Rango complex inh -4.2% and Rango dissoc inh 18.2%.
Screening COc1cc2c(cc1OC)C(c1oc(-c3ccc(-c4cc(Cl)ccc4Cl)o3)cc1C)=NCC2 returned ClpP mod -10.8%.
`CN(C)c1ccc(C(=C2c3ccccc3-c3ccccc32)c2ccc(N(C)C)cc2)cc1` gave ClpP mod 1.4%.
COC(=O)Cn1c(=NC(=O)c2cc(OC)cc(OC)c2)sc2cc(OC)ccc21 was read as MBNL1-CUG inh 1.5%, ClpP mod 28.2µM*, CBFb-RUNX1 inh -2.1%, Rango complex inh 1.5% and Rango dissoc inh -13.9%.
For CCOC(=O)C1(Cc2ccccc2)CCN(Cc2cccn2-c2nccs2)CC1 the results were MBNL1-CUG inh -8.8%, ClpP mod 4.47µM*, CBFb-RUNX1 inh 0.5%, Rango complex inh 1.4% and Rango dissoc inh -9.0%.
Screening CCc1ccc(NC(=O)CSC2=Nc3ccccc3C3=NC(CC(=O)NCc4cccs4)C(=O)N23)cc1 (stereo unspecified) returned ClpP mod 8.1%.
CCCCn1c(N)c(N(CC(C)C)C(=O)COC(=O)c2ccccc2NCCO)c(=O)[nH]c1=O was read as ClpP mod 15.8µM*, Rango complex inh inconclusive and Rango dissoc inh -12.9%.
Screening COCCn1nnnc1C(c1cc2cc(C)ccc2[nH]c1=O)N1CCCCCC1 (stereo unspecified) returned MBNL1-CUG inh inconclusive, ClpP mod 28.2µM*, CBFb-RUNX1 inh 12.1%, Rango complex inh -0.1% and Rango dissoc inh 9.3%.
Screening CCOC(=O)c1cnc2ccc(OC)cc2c1NCc1ccccc1 returned MBNL1-CUG inh 1.3%, ClpP mod -17.7%, CBFb-RUNX1 inh 22.9%, Rango complex inh 8.3% and Rango dissoc inh 8.0%.
`CCc1nc(NCc2ccccc2)c(C#N)c2c1CCCC2` gave MBNL1-CUG inh -1.8%, ClpP mod 3.5%, CBFb-RUNX1 inh -1.9%, Rango complex inh -1.4% and Rango dissoc inh 1.7%.
For Cc1nn2c(nc(N3CCCCC3)c3ccccc32)c1C=O the results were MBNL1-CUG inh -5.8%, ClpP mod 12.6µM*, CBFb-RUNX1 inh 1.6%, Rango complex inh -0.3% and Rango dissoc inh -5.8%.
Screening O=C(NCCc1ccccc1)c1ccc2c(c1)N(Cc1ccc(Cl)cc1)C(=O)CS2 returned ClpP mod -0.6%.
Screening COc1cc(NC(=O)CSc2nc(=O)n(CCN3CCOCC3)c3c2CCC3)cc(OC)c1 returned ClpP mod -1.6%, Rango complex inh 0.4% and Rango dissoc inh 24.3%.
`COc1ccc(-c2cc(-c3cccs3)nc(OC)c2C#N)cc1OC` gave MBNL1-CUG inh -3.6%, ClpP mod 31.6µM*, CBFb-RUNX1 inh inconclusive, Rango complex inh 0.3% and Rango dissoc inh 0.7%.
`COc1cc2c(cc1OC)C1=NC(=O)CN1C(SCc1ccc(C)cc1)=N2` gave MBNL1-CUG inh inconclusive, ClpP mod 20µM*, CBFb-RUNX1 inh 19.7%, Rango complex inh -0.9% and Rango dissoc inh 0.6%.
Cc1ccc(OCC(=O)Nc2cccc(S(=O)(=O)NC3=NCCCCC3)c2)cc1C was read as MBNL1-CUG inh 0.4%, ClpP mod 14.1µM*, Rango complex inh 0.3% and Rango dissoc inh 5.9%.

Source: PubChem
